Results as given in PubChem BioAssay (NCI).
Compounds without any hit were thinned out: in the full panel of roughly 83,000, 20% have a hit.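 Cells were grown in 96-well plates and exposed to the test compound at a single concentration for 48 hours; results are reported as percent growth, with values below 10 considered active.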 A number with no mark means an inactive call. The source made the active and inactive calls.

The compounds below were run on MDA-MB-468 breast (assay: NCI-60 one-dose screen, 48 h (100 = growth as untreated, 0 = no growth, -100 = all killed)). Conditions: 10 µM unless noted.
In the case of `COc1ccc(-c2ccc(-c3ccc(C(=N)N)s3)s2)cc1Cl`, the growth is reported as -12.5% (active). For `C=C(C)[C@@H]1C[C@@H]2Cc3cc(Cl)ccc3N1O2`, the growth was 96%. With `CCN1C(=S)N(CC)C2C1NC(=S)N2/N=C/C=C/c1ccccc1OC` (stereo unspecified) the growth was 9.04% (active). `O=[N+]([O-])c1ccc(-c2nc(N3CCOCC3)c3c4c(sc3n2)CCCC4)cc1` was tested, and the growth was 94.8%. For `COc1ccc2c(c1)-c1c(c3cc(OC)ccc3n(CCN(C)C)c1=O)C2=O`, the growth was 46%. `O=C1CC23OC4ON=C(Br)C4C2C(O)c2ccccc2N13` (stereo unspecified) showed a growth of 106%. `CCc1c(Nc2ccc(C)cc2)nc(N)[nH]c1=O` was tested, and the growth was 94.5%. For `COc1ccc([C@H]2[C@H](O)C(=O)N2c2cc(OC)c(OC)c(OC)c2)cc1O`, the growth was 5.56% (active). `Cc1sc2ncnc(Sc3nc4ccccc4[nH]3)c2c1C` was tested, and the growth was -86.6% (active). For `COc1cc2nc(N3CCC[C@H](NC4=CC(=O)c5ccccc5C4=O)C3)nc(N)c2cc1OC`, the growth was -55.9% (active). `CCOC(=O)c1cnc2ccc(OC)cc2c1Nc1cccc(S(=O)(=O)NC)c1` gave a growth of 113%. Compound `O=C1CC(c2ccc(Cl)cc2)c2ncn(-c3cccc(Cl)c3)c2N1` (stereo unspecified) has a growth of 41.3%. With `CCCc1ccnc(NS(=O)(=O)c2ccc(N)cc2)n1` the growth was 8.05% (active). `CC(C)C(=O)Nc1ccc([N+](=O)[O-])c(C(F)(F)F)c1` was tested, and the growth was 61.7%. In the case of `O=C(O)c1c[nH]c2ccccc2c1=O`, the growth is reported as 114%. Compound `O=C(CSc1nc2ccccc2c(=O)n1-c1ccccc1)Nc1ccc(C(=O)/C=C/c2ccc(Cl)cc2)cc1` has a growth of 121%.
